From PubChem BioAssay (NCATS) come the findings set out here.

Structures are written as SMILES. Unmarked numbers belong to inactive results. The call rests on the fitted dose curve; in most records, active means well fitted activation curve with a large enough effect; inconclusive means small, poorly fitted or top-dose-only effect; inactive means flat fitted curve, though single readings scatter.

The experiment can be described thus: Cellular Toxicity (caspase-3) HepG2 (AID 654).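 Further: cells exposed to compound for 16 hours before reading; 0% = DMSO alone and 100% = caspase signal from 100 µM tamoxifen.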 Conditions: HepG2 caspase-3 activation, luminescence; series mostly up to 92.2 µM; caspase-3 activation: at the top concentration. The text has this: NIH Chemical Genomics Center [NCGC]
NIH Molecular Libraries Screening Centers Network [MLSCN]
National Institutes of Environmental Health Sciences [NIEHS]
National Toxicology Program [NTP]
We have developed a 1536-well cell-based assay for quantitative high throughput screening (qHTS) against a number of cell lines to determine in vitro caspase 3/7 of small molecules. This particular assay uses the HepG2 cell line which is derived from human hepatocellular carcinoma.
NCGC Assay Protocol Summary:
The Caspase-Glo 3/7 assay (Promega) is a homogeneous method to measure caspase-3 and caspase-7 activities in cultured cells. The quantitation of caspase 3/7 activity is based on the cleavage of a peptide-aminoluciferin substrate. After caspase cleaves the substrate the free aminoluciferin is liberated and serves as the substrate of luciferase, which generates the light. The luminescent signal is proportional to amount of caspase 3/7 activity present.
Using the Caspase-Glo 3/7 assay, the amount of caspase 3/7 activity was measured in the HepG2 cell line with complete culture medium following compound treatment for 16 hours. The assay was performed in opaque white 1536-well plates. In the screen, tamoxifen and doxorubicin were used as positive controls. Library compounds were measured for their ability to cause the activation of caspase 3/7 in the cell line, as reflected by an increase in luminescence signal, in a concentration-dependent manner. Data were normalized to the controls for basal activity (DMSO only) and 100% stimulation (100 uM tamoxifen). AC50 values were determined from concentration-response data modeled with the standard Hill equation.
qHTS protocol for caspase 3/7 assay in HepG2 cells
[Step] [Parameter] [Value] [Description]
1. Reagent; 5 uL; 1500 HepG2 cells/well
2. Time; 5 hr; 37 °C incubation
4. Controls; 23 nL; Tamoxifen 0.23 uM to 100 uM & Doxorubicin 7.0 pM to 100 uM
5. Time; 16 hr; 37 °C incubation
6. Reagent; 5 uL; Caspase-Glo 3/7 reagent
7. Time; 20 min; Room Temperature
8. Detection; Luminescence; Viewlux plate reader
Keywords: caspase 3/7, apoptosis, HepG2 cell line, luminescence, NTPHTS, NTPHTS_NCGC, NIEHS, EPA, DSSTox, MLSMR, MLSCN, NIH Roadmap, qHTS, NCGC
`C(=C/c1ccccc1)/c1ccccc1`: the “caspase-3 activation” value was -0.207%.
Take `COc1ccc(OC)cc1`: the “caspase-3 activation” value is -0.344%.
As to `CCCCC(CC)COCC1CO1` (stereo not given), the “caspase-3 activation” value was -0.853%.
In the case of `ClCCl` it was 0.285%; in that of `CC(C)Nc1ccccc1`, 0.142%; in that of `C[C@@H]1CC2(OC[C@]3(C)O[C@H]23)O[C@H]2C[C@@]3(C)[C@@H]4CC[C@H]5C(C)(C)C(O[C@@H]6OC[C@@H](O)[C@H](O)[C@H]6O)CC[C@@]56C[C@@]46CC[C@]3(C)[C@@H]12` (stereo not given in full), 3.15%.
On to `BrC/C=C/CBr`, for which the “caspase-3 activation” value is 0.218%.
In the case of `OC1CCCC1`, the “caspase-3 activation” value was -0.19%.
For `O=C(O)c1c(Cl)cccc1Cl`, the “caspase-3 activation” value is 0.111%.
Next, `CC(C)(C)OC=O`: 0.251%.
For `CCCCC(CC)CNCC(CC)CCCC` (stereo not given), the “caspase-3 activation” value is 0.274%.
Regarding `Nc1cccc(O)c1`, the “caspase-3 activation” value is -0.491%.
For `CC/C=C/C#N`, the “caspase-3 activation” value is 0.34%.
In the case of `O=c1[nH][nH]c(=O)c2cc([N+](=O)[O-])ccc12` it was 0.182%; in that of `O=C(O)c1ccc(Cl)cc1Cl`, 0.645%.
In the case of `CCCCCCC(=O)O`, the “caspase-3 activation” value is 0.522%.
In the case of `COC(=O)CC#N`, the “caspase-3 activation” value is 0.573%.
Regarding `Cc1ccccc1C#N`, the “caspase-3 activation” value is 0.919%.
On to `NC(=O)NC(N)=O`, for which the “caspase-3 activation” value is -0.0368%.
As for `Cc1cccc([N+](=O)[O-])c1C(=O)O`, the “caspase-3 activation” value is 0.799%.
`O=C(O[C@@H](C(=O)O)[C@@H](OC(=O)c1ccccc1)C(=O)O)c1ccccc1`: the “caspase-3 activation” value is -1.11%.
Regarding `O=C1OC(=O)c2c(Cl)c(Cl)c(Cl)c(Cl)c21`, the “caspase-3 activation” value is 0.835%.
For `COC(=O)CS`, the “caspase-3 activation” value is 0.175%.
In the case of `CC(C)N(C)C` it was -0.183%.
`O=C(O)c1cc(Cl)cc(Cl)c1`: the “caspase-3 activation” value is -0.449%.
As to `C=Cc1ccccc1C=C`, the “caspase-3 activation” value is -0.428%.
In the case of `Cc1ccccc1C(N)=O` it was 2.34%; in that of `O=C(O)c1ccccc1Cl`, -0.363%; in that of `Cc1cc([N+](=O)[O-])ccc1N`, 0.853%.
Consider `CC(C)(c1cc(Br)c(OCC(Br)CBr)c(Br)c1)c1cc(Br)c(OCC(Br)CBr)c(Br)c1` (stereo not given), for which the “caspase-3 activation” value is 0.753%.
Next, `CC(C)CCOC(=O)/C=C/c1ccccc1`: -0.81%.
For `O=C(O)/C=C/C(=O)O`, the “caspase-3 activation” value is 0.494%.
On to `Nc1nc2ccccc2[nH]1`, for which the “caspase-3 activation” value is 0.513%.
Take `c1ccc(Oc2ccccc2)cc1`: the “caspase-3 activation” value is 0.225%.
As for `C/C=C(/C)C#N`, the “caspase-3 activation” value was -0.0134%.
Consider `CCCCC(CC)CO` (stereo not given), for which the “caspase-3 activation” value was -0.0145%.
Consider `CC(N)CN` (stereo not given), for which the “caspase-3 activation” value is 1.32%.
In the case of `O=C1OC(=O)c2cc([N+](=O)[O-])ccc21` it was -0.719%; in that of `CC(=O)c1cccc([N+](=O)[O-])c1`, 1.11%; in that of `Cc1ccc(Cl)cc1`, 0.466%.
